# An excerpt weighted towards active compounds, which were near 3.6% of everything screened.
# CendR NRP1 mod – modulators of CendR peptide binding to human neuropilin-1; O14786; FAM-RPARPAR peptide binding to NRP-1, fluorescence polarization; inhibition, % at 25 µM; 360,000 tested, 0.85% active;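 active means inhibition or corrected inhibition above about 18%, plus a signal ratio from 0.5 to 1.5, limit read from the data, passing the limit was not always enough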
# CRFBP-R2 block – CRF-BP/CRF-R2 complex antagonism; inhibition, % at 11.8 µM; 350,000 tested, 0.59% active; HEK293 CRF-R2/CRF-BP, CRF-induced calcium fluorescence; AID 588475;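 active means inhibition of the ligand-induced calcium signal above about 50% at the single tested concentration, limit read from the data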
# NadD inh – blocks S. aureus nicotinate mononucleotide adenylyltransferase; purified NadD enzyme, colorimetric absorbance read-out; inhibition, % at 20 µM; 360,000 tested, 0.78% active; AID 602399; in the data active means inhibition above about 26%
# Myeloid diff 2 – compounds promoting myeloid differentiation; ER-HoxA9 myeloid progenitors, lysozyme-GFP differentiation, flow cytometry; calls only at 10 µM; 360,000 tested, 1% active; AID 624256;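 active means normalized GFP-positive differentiation at or above the plate's own cutoff, the solvent-only control mean plus 3 SD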;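 further: cells exposed to compound for four days before flow analysis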
# FAS TE block – inhibitors of human fatty acid synthase thioesterase domain | recombinant FAS-TE, OMFH fluorogenic substrate, fluorescence endpoint | inhibition, % at 15 µM | 360,000 tested, 0.67% active | P49327;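 active means compounds whose normalised, plate-corrected inhibition of enzyme fluorescence in the single-dose primary screen is 50% or more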
# FAS-TE inh conf – FAS thioesterase (human) inhibition, confirmation. shares compounds with FAS TE block. recombinant FAS-TE, OMFH fluorogenic substrate, fluorescence. inhibition, % at 15 µM. 2,300 tested, 45% active;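 active means compounds inhibiting the enzyme by at least 50% at 15 µM in any one of the replicates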
# A number is an active result; - = inactive; . = not tested or not shown.
SMILES,CendR NRP1 mod,CRFBP-R2 block,NadD inh,Myeloid diff 2,FAS TE block,FAS-TE inh conf
CN(C)CCOc1ccc2c(c1)C(=O)C(=Cc1ncc([N+](=O)[O-])n1C)C2,-,-,-,.,-,.
COc1cc(NC(=S)NC(=O)CCc2ccccc2)cc(OC)c1,-,-,-,-,-,.
COc1ccc(Cl)cc1-c1cc(C(=O)NCc2ccc(C(F)(F)F)cc2)[nH]n1,-,.,-,-,56,55
N/C(=N\OC(=O)CCCc1ccccc1)c1cccc([N+](=O)[O-])c1,-,-,-,-,50.4,62.7
O=C(COc1ccc([N+](=O)[O-])cc1)N1CCc2ccccc2C1,-,-,-,-,70,83
CCOc1ccc(Cl)cc1-c1cc(C(=O)NC2CCCCC2)[nH]n1,-,.,-,-,-,.
COC(=O)Cc1ccccc1NS(=O)(=O)c1ccc(C)cc1,-,.,.,-,.,.
O=C(O)C=C(Br)Br,-,-,-,-,-,.
O=C(NC1CCCCCCC1)c1cc([N+](=O)[O-])ccc1Cl,-,-,-,-,66.5,64.9
CC1CCc2nc(NC(=O)CN3CCN(c4ccc(F)cc4)CC3)sc2C1 (stereo not drawn),-,-,-,-,85.1,78.5
O=C1c2cccc3cccc(c23)C(=O)N1c1ccccc1Cl,-,-,-,-,-,.
CCCCN1C(=O)c2ccc(C(=O)NCCN3C(=O)S/C(=C\c4cccnc4)C3=O)cc2C1=O,-,-,-,-,-,.
CN(CCc1ccccc1)C(=O)c1ccc(NC(=O)Cc2ccc(NC(=O)C3CCN(S(=O)(=O)c4cccc([N+](=O)[O-])c4)CC3)cc2)cc1,-,-,-,-,62,-
NC(=O)c1ccc(NC(=O)COC(=O)c2ccccc2SCC(=O)N2CCCC2)cc1,-,-,-,-,-,.
Cc1ccccc1N(CC(=O)N1CCN(c2ccccc2)CC1)S(C)(=O)=O,-,-,-,-,-,.
CCS(=O)(=O)c1ccc(-c2csc(-c3ccccc3)n2)c(Cl)c1Cl,-,-,-,-,83.5,70.6
O=C1[C@H]2[C@@H](c3ccc(F)cc3)N3C(=O)N(c4cccc(F)c4)C(=O)[C@@]3(Cc3ccc(Cl)cc3)[C@H]2C(=O)N1C1CCCCC1,-,-,-,-,71,-
CN(C(=O)COC(=O)c1cc([N+](=O)[O-])ccc1Cl)c1ccccc1,-,-,-,-,52,62
OC(COc1ccccc1)CN1CCCCCC1 (stereo not drawn),-,-,-,-,-,.
